From PubChem BioAssay AID1159580 (chemical genetic matrix, 2015)
Values joined by “and” are separate entries in the source; they are usually repeats but may differ in a detail not shown here. Equal values may be shown once. The campaign covered roughly 5,500 compounds. About 2,000 (36%) were called active. Roughly 18% stayed inconclusive and do not appear here. No stated cut-off is given here; in the data, active means normalized growth mostly below about 0.91 (no sharp cut-off); inconclusive means no clear call, values can overlap the other calls; inactive means mostly above about 0.92. Some of the results follow.

Assay: chemical genetic growth profiling, strain panel (AID 1159580);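 further: tested at 20 µM; growth read once vehicle control cultures reached saturation at 30 °C; 1 = growth at the plate median or of vehicle wells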
Conditions: S. cerevisiae deletion strains, growth OD

Measured: normalized growth

COc1ccc(CCC(=O)c2c(O)cc(O[C@@H]3O[C@H](CO)C(O)[C@H](O)C3O[C@@H]3O[C@@H](C)[C@H](O)[C@@H](O)[C@H]3O)cc2O)cc1O (some centres not stated)
inactive: locus YAL013W, strain DEP1, stronger effect = lower value 1 | locus YAL021C, strain ccr4, stronger effect = lower value 0.994 | locus YAL026C, strain drs2, stronger effect = lower value 1.04 | locus YAL030W, strain snc1, stronger effect = lower value 1.01 | locus YBL061C, strain skt5, stronger effect = lower value 1.02 | locus YBR009C, strain hhf1, stronger effect = lower value 1.02 | locus YBR021W, strain FUR4, stronger effect = lower value 0.997 | locus YBR023C, strain chs3, stronger effect = lower value 1.02 | locus YBR171W, strain sec66, stronger effect = lower value 1.04 | locus YBR229C, strain ROT2, stronger effect = lower value 0.998 | locus YBR231C, strain swc5, stronger effect = lower value 1.03 | locus YBR279W, strain paf1, stronger effect = lower value 1.02 | locus YCL011C, strain gbp2, stronger effect = lower value 1.02 | locus YCL016C, strain dcc1, stronger effect = lower value 1.01 | locus YCL029C, strain bik1, stronger effect = lower value 0.972 | locus YCL061C, strain MRC1, stronger effect = lower value 1.02 | locus YCL069W, strain vba3, stronger effect = lower value 1.02 | locus YCR088W, strain abp1, stronger effect = lower value 1.02 | locus YDL005C, strain med2, stronger effect = lower value 1.03 | locus YDL035C, strain GPR1, stronger effect = lower value 0.999 | locus YDL040C, strain nat1, stronger effect = lower value 0.998 | locus YDL074C, strain BRE1, stronger effect = lower value 0.966 | locus YDL101C, strain DUN1, stronger effect = lower value 0.995 | locus YDL134C, strain PPH21, stronger effect = lower value 0.997 | locus YDL185W, strain tfp1, stronger effect = lower value 0.955 | locus YDL192W, strain arf1, stronger effect = lower value 0.976 | locus YDR001C, strain nth1, stronger effect = lower value 1.01 | locus YDR069C, strain doa4, stronger effect = lower value 1.04 | locus YDR101C, strain arx1, stronger effect = lower value 0.987 | locus YDR137W, strain rgp1, stronger effect = lower value 1.04 | locus YDR150W, strain NUM1, stronger effect = lower value 1.01 | locus YDR159W, strain sac3, stronger effect = lower value 1.1 | locus YDR162C, strain NBP2, stronger effect = lower value 0.99 | locus YDR195W, strain ref2 0.986 | locus YDR297W, strain sur2, stronger effect = lower value 1.02 | locus YDR318W, strain mcm21, stronger effect = lower value 0.978 | locus YDR334W, strain swr1, stronger effect = lower value 1.03 | locus YDR335W, strain msn5, stronger effect = lower value 1.01 | locus YDR388W, stronger effect = lower value 0.995 | locus YDR392W, strain spt3, stronger effect = lower value 1.02 | locus YDR502C, strain sam2, stronger effect = lower value 1 | locus YEL003W, strain gim4, stronger effect = lower value 1.02 | locus YEL037C, strain rad23, stronger effect = lower value 1.01 | locus YEL061C, strain CIN8 (second series), stronger effect = lower value 1.01 | locus YEL061C, strain CIN8, stronger effect = lower value 0.999 | locus YER015W, strain faa2, stronger effect = lower value 1.01 | locus YER016W, strain bim1, stronger effect = lower value 1.03 | locus YER110C, stronger effect = lower value 0.983 | locus YER111C, strain swi4, stronger effect = lower value 1.01 | locus YER155C, strain BEM2 (second series), stronger effect = lower value 1.03 | locus YER155C, strain BEM2, stronger effect = lower value 0.992 | locus YER167W, strain BCK2, stronger effect = lower value 0.994 | locus YFR010W, strain ubp6, stronger effect = lower value 1.02 | locus YGL078C, strain dbp3, stronger effect = lower value 0.994 | locus YGL086W, strain mad1, stronger effect = lower value 0.999 | locus YGL167C, strain pmr1, stronger effect = lower value 1.03 | locus YGL173C, strain kem1, stronger effect = lower value 1.03 | locus YGL227W, strain vid30, stronger effect = lower value 1.02 | locus YGL240W, strain doc1, stronger effect = lower value 1.05 | locus YGL248W, strain PDE1, stronger effect = lower value 1 | locus YGL253W, strain hxk2, stronger effect = lower value 1.02 | locus YGR078C, strain PAC10, stronger effect = lower value 1.01 | locus YGR135W, strain pre9, stronger effect = lower value 1 | locus YGR229C, strain SMI1, stronger effect = lower value 1.01 | locus YGR252W, strain gcn5, stronger effect = lower value 1.07 | locus YHR013C, strain ard1, stronger effect = lower value 1 | locus YHR027C, strain rpn1, stronger effect = lower value 1.02 | locus YHR030C, strain SLT2, stronger effect = lower value 1 and 0.973 | locus YHR079C, strain IRE1 (second series), stronger effect = lower value 0.98 | locus YHR079C, strain IRE1, stronger effect = lower value 0.961 | locus YHR094C, strain hxt1, stronger effect = lower value 0.966 | locus YHR129C, strain ARP1, stronger effect = lower value 0.998 | locus YHR142W, strain chs7, stronger effect = lower value 1.01 | locus YHR200W, strain rpn10, stronger effect = lower value 0.975 | locus YIL066C, strain RNR3, stronger effect = lower value 0.994 | locus YIL073C, strain SPO22, stronger effect = lower value 0.941 | locus YIL125W, strain kgd1, stronger effect = lower value 0.981 | locus YIR030C, strain dcg1, stronger effect = lower value 0.988 | locus YJL092W, strain hpr5, stronger effect = lower value 1.01 | locus YJL095W, strain BCK1 (second series), stronger effect = lower value 1.01 | locus YJL095W, strain BCK1, stronger effect = lower value 0.969 and 0.981 | locus YJL115W, strain asf1, stronger effect = lower value 1.02 | locus YJL129C, strain trk1, stronger effect = lower value 1.03 | locus YJL134W, strain LCB3, stronger effect = lower value 0.999 | locus YJL154C, strain vps35, stronger effect = lower value 1.01 | locus YJL164C, strain tpk1, stronger effect = lower value 0.995 | locus YJL166W, strain qcr8, stronger effect = lower value 1.02 | locus YJL168C, strain set2, stronger effect = lower value 0.978 | locus YJL187C, strain SWE1 (second series), stronger effect = lower value 0.984 | locus YJL187C, strain SWE1, stronger effect = lower value 1.04 | locus YJR043C, strain POL32, stronger effect = lower value 0.963 | locus YJR066W, strain TOR1, stronger effect = lower value 0.896
